# Assay results reported in the supplement of paper PMC10127200.
# Structures can show the parent of a compound that is named as a salt.
# Experiments:
# Assay in all cases: Euclidean distance of Cell Painting phenotypic profile (signed KS, 77 features) to DMSO centroid (dimensionless distance); 5 or 10 uM (library dependent); higher = stronger phenotypic change vs DMSO (phenoactivity)
# Conditions in all cases: 48 h
# 786-O = tested on: 786-O
# In short: (§1)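 Five cancer lines, together with a healthy fibroblast line, received library compounds for 48 h at a library-dependent 10 or 5 uM and 0.1% DMSO final. Harmony then derived 77 features from confocal 20X images (9 fields/well) of the stained cells, scoring each as a signed Kolmogorov-Smirnov statistic against same-plate vehicle wells. After plate-position correction, correlation weighting and replicate averaging at the top dose, phenoactivity was taken as each profile's Euclidean distance to the median vehicle profile.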
# A549 = tested on: A549
# In short: as §1
# DU145 = tested on: DU145
# In short: as §1
# FB = tested on: FB
# In short: as §1
# HEPG2 = tested on: HEPG2
# In short: as §1
# OVCAR4 = tested on: OVCAR4
# In short: as §1
SMILES,Euclidean distance (786-O),Euclidean distance (A549),Euclidean distance (DU145),Euclidean distance (FB),Euclidean distance (HEPG2),Euclidean distance (OVCAR4)
COc1ccc(Cl)cc1C(=O)NCCc1ccc(S(=O)(=O)NC(=O)NC2CCCCC2)cc1 [Glyburide],1.1,0.731,1.49,1.27,2.08,1.32
COc1cccc2c1C(=O)c1c(O)c3c(c(O)c1C2=O)C[C@@](O)(C(=O)CO)C[C@@H]3O[C@H]1C[C@H](N)[C@H](O)[C@H](C)O1 [Doxorubicin (Adriamycin)],4.79,5.36,4.79,5.17,4.55,5
CS(=O)(=O)N1CCN(Cc2cc3nc(-c4cccc5[nH]ncc45)nc(N4CCOCC4)c3s2)CC1,2.85,2.71,1.63,2.18,1.4,1.83
CCCS(=O)(=O)N[C@H]1C[C@@H](N(C)c2ncnc3[nH]ccc23)C1,0.905,1.03,1.02,1.03,0.71,1.17
O=c1oc2ccccc2c(O)c1Cc1c(O)c2ccccc2oc1=O [Dicoumarol],0.633,0.618,0.712,0.872,0.701,0.783
Cc1ccc(NC(=O)c2cccc(C(C)(C)C#N)c2)cc1Nc1ccc2ncn(C)c(=O)c2c1,1.3,2.03,1.98,3.42,1.53,0.804
CN1[C@@H]2CC[C@H]1C[C@@H](OC(=O)c1c[nH]c3ccccc13)C2 [Tropisetron],1.17,1.76,1.05,1.46,1.1,1.17
CCN(CC)CCNC(=O)c1cc(S(C)(=O)=O)ccc1OC [Tiapride Hydrochloride],0.725,0.496,0.652,0.955,0.542,0.874
CCCCCCCCCCCCCCCCCC(=O)O [Stearic acid],1.24,1.11,0.794,1.08,0.463,0.768
CC(C)(CO)[C@@H](O)C(=O)NCCC(=O)O [D-Pantothenate Sodium],1.18,0.904,1.05,1.15,0.523,1.33
COc1cc(C(C)=O)ccc1OCCCN1CCC(c2noc3cc(F)ccc23)CC1 [Iloperidone],1.83,1.43,0.93,1.43,0.503,1.87
CC1(C)[C@@H](O)CC[C@]2(C)[C@H]3C(=O)C=C4[C@@H]5C[C@@](C)(C(=O)O)CC[C@]5(C)CC[C@@]4(C)[C@]3(C)CC[C@@H]12 [Enoxolone],1.06,0.933,0.631,0.901,0.41,1.32
C[C@@H](O)[C@H]1C(=O)N2C(C(=O)[O-])=C(SC3Cn4cnc[n+]4C3)[C@H](C)[C@H]12 (some centres not stated) [Biapenem],1.35,0.934,1.14,1.22,1.02,0.838
O=C(NCCN1CCOCC1)Nc1nc2ccc(Sc3nnc4ccc(-c5ccc(F)cc5)nn34)cc2s1,1.21,1.01,1.2,1.23,0.646,1.15
CCN(CC)Cc1cc(Nc2ccnc3cc(Cl)ccc23)ccc1O [Amodiaquine dihydrochloride dihydrate],3.19,3.25,1.79,3.65,3.36,2.54
N[C@@H](Cc1c[nH]c2ccc(O)cc12)C(=O)O [5-hydroxytryptophan (5-HTP)],1.11,0.965,0.903,0.927,0.404,0.744
c1ccc2c(Oc3nc(Nc4ccc(N5CCOCC5)cc4)c4ncn(C5CCCCC5)c4n3)cccc2c1 [Purmorphamine],1.93,1.81,0.922,0.758,1.17,1.94
Nc1ccc(C(=O)O)c(O)c1 [4-Aminosalicylic acid],0.634,0.798,2.33,0.835,0.517,0.799
COc1ncnc(NS(=O)(=O)c2ccc(N)cc2)c1OC [Sulfadoxine],0.66,1.24,0.743,0.491,0.397,1.39
CO/N=C(\C(=O)N[C@@H]1C(=O)N2C(C(=O)OC(C)OC(C)=O)=C(COC(N)=O)CS[C@H]12)c1ccco1 (some centres not stated) [Cefuroxime axetil],0.923,0.763,0.929,1.28,1.28,1.41
CC1=C(C(=O)Nc2cc3cn[nH]c3cc2F)C(c2ccc(C(F)(F)F)cc2)CC(=O)N1 (configuration not stated),2.35,1.68,2.39,2.35,0.954,2.51
Cc1nc(C(=O)NCC(=O)O)c(O)c2ccc(Oc3ccccc3)cc12,1.71,1.55,1.53,2.88,1.32,1.92
CN(C)CCC=C1c2ccccc2C(C)(C)c2ccccc21 [Melitracen hydrochloride],1.33,1.82,2.27,2.65,1.5,1.37
Cn1c([N+](=O)[O-])cnc1COC(N)=O [Ronidazole],1.13,0.834,0.687,1.01,0.646,1.59

SMILES,Euclidean distance (786-O),Euclidean distance (A549),Euclidean distance (DU145),Euclidean distance (FB),Euclidean distance (HEPG2),Euclidean distance (OVCAR4)
Cc1cn(-c2cc(NC(=O)c3ccc(C)c(Nc4nccc(-c5cnccn5)n4)c3)cc(C(F)(F)F)c2)cn1 [Radotinib],1.61,1.33,1.78,1.12,0.843,1.17
CC(=O)NC[C@H]1CN(c2ccc(N3CCOCC3)c(F)c2)C(=O)O1 [Linezolid],1.83,1.27,1.73,0.611,0.92,1.35
CC(CCc1ccccc1)NCC(O)c1ccc(O)c(C(N)=O)c1 (configuration not stated) [Labetalol HCl],1.08,0.727,0.701,1.03,0.361,1.22
CC1(C)CNc2cc(NC(=O)c3cccnc3NCc3ccncc3)ccc21 [Motesanib Diphosphate (AMG-706)],1.29,1.76,1.48,1.96,1.27,1.37
COc1cc(NC(=O)c2ccc(-c3ccc(Cl)cc3)o2)cc(OC)c1,0.91,1.46,1.23,0.788,1.04,1.48
S=C(NCc1ccc2c(c1)OCO2)N1CCN(c2ncnc3c2oc2ccccc23)CC1 [Amuvatinib (MP-470)],1.2,1.72,1.25,1.07,2.14,1.2
OC[C@H]1O[C@@H](O[C@@H]2[C@@H](CO)OC(O)(CO)[C@H]2O)[C@H](O)[C@@H](O)[C@H]1O (mixture of isomers) [Lactulose],1.29,0.822,0.75,0.999,1.43,1.7
CC(COc1ccccc1Cc1ccccc1)N1CCCCC1 (configuration not stated) [Benproperine phosphate],1.67,1.63,1.72,1.18,1.58,1.42
CCN(CC)C(=O)C1(c2ccccc2)CC1CN (configuration not stated) [Milnacipran HCl],1.2,1.04,0.974,1.14,0.468,0.854
Cc1c(-c2cnccn2)ssc1=S [Oltipraz],1.13,0.941,0.666,0.877,1.11,1.3
CC1CNc2c(cccc2S(=O)(=O)N[C@@H](CCCNC(=N)N)C(=O)N2CC[C@@H](C)C[C@@H]2C(=O)O)C1 (some centres not stated) [Argatroban],0.618,0.352,0.62,0.896,0.99,0.903
CCC(C(=O)O)c1ccc(N2Cc3ccccc3C2=O)cc1 (configuration not stated) [Indobufen],0.947,0.717,1.19,1.01,0.618,1.31
Oc1ccc([C@H]2COc3cc(O)ccc3C2)cc1 [Equol],1.09,1.52,1.04,1.35,0.768,1.72
O=C(NC(Cc1cc(=O)[nH]c2ccccc12)C(=O)O)c1ccc(Cl)cc1 (configuration not stated) [Rebamipide],1.17,1.17,1.29,0.77,1.97,1.06
O=C(NC1CCNCC1)c1n[nH]cc1NC(=O)c1c(Cl)cccc1Cl,3.37,3.2,2.81,4.13,2.47,3.69
Cc1cccc(C)c1OCC(=O)N[C@@H](Cc1ccccc1)[C@@H](O)C[C@H](Cc1ccccc1)NC(=O)[C@H](C(C)C)N1CCCNC1=O [Lopinavir],2.06,1.69,1.44,1.1,0.896,1.92
CCN(CC)C(=O)N1CCN(C)CC1 [Diethylcarbamazine citrate],0.755,0.674,0.703,0.826,0.536,1.14
CCCC(CCC)C(N)=O [Valpromide],0.509,1.08,1,1.42,0.77,1.44
C[C@H](O)C(=O)Nc1c(I)c(C(=O)NC(CO)CO)c(I)c(C(=O)NC(CO)CO)c1I [Iopamidol],0.656,0.571,0.699,1.06,0.734,1.33
CO[C@H]1C[C@H](O[C@@H]2/C(C)=C/C[C@@H]3C[C@@H](C[C@]4(CC[C@H](C)[C@@H](C5CCCCC5)O4)O3)OC(=O)[C@@H]3C=C(C)/C(=N/O)[C@H]4OC/C(=C\C=C\[C@@H]2C)[C@]43O)O[C@@H](C)[C@@H]1O [Selamectin],1.94,3.16,6.67,1.24,0.681,1.04
CNCCC(Oc1ccc(C(F)(F)F)cc1)c1ccccc1 (configuration not stated) [Fluoxetine HCl],0.84,1.16,1.21,1.78,1.35,1.71
O=C(NOC[C@H](O)CO)c1ccc(F)c(F)c1Nc1ccc(I)cc1F,3.1,2.57,3.66,3.5,2.03,2.63
CCCCc1oc2ccccc2c1C(=O)c1cc(I)c(OCCN(CC)CC)c(I)c1 [Amiodarone HCl],1.56,1.84,2.02,1.95,2.01,2.4
